Data: PubChem BioAssay (Tox21)
A number with no mark means an inactive call. Records with an inconclusive call do not appear. A call without a number means that no potency is given here. Calls of active or inactive are those of the source. Unless noted, calls follow the shape of the full dose curve.

Columns and labels:
[1] = Nuclear factor erythroid 2-related factor 2/antioxidant responsive element (Nrf2/ARE) small molecule agonists: qHTS cell viability counter screen in human keratinocytes (AID 1919968; active = well fitted curve in the direction sought with a large enough effect in the repeat runs; an effect the other way counts as inactive or inconclusive; also: nearly all actives have a fitted effect of over 55% in size)
Outline: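 Fluorescence read-out from CellTiter-Fluor after 1 h at 37 C. Wells held HaCaT-derived ARE-luciferase reporter cells (1,500/well) treated 23 h with DMSO-dissolved compounds. Run in the same wells as the luciferase agonist read.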

[2] = Nuclear factor erythroid 2-related factor 2/antioxidant responsive element (Nrf2/ARE) small molecule agonists: luciferase reporter gene qHTS assay in human keratinocytes (AID 1919969); also: nearly all actives have a fitted effect of over 35% in size
[3] = target: Gonadotropin-releasing hormone receptor (Homo sapiens) (UniProt P30968); assay: Human gonadotropin-releasing hormone receptor (GnRHR) small molecule agonists, calcium flux assay in GnRHR-HEK293 cells (AID 1920063); also: nearly all actives have a fitted effect of over 35% in size
Chain of Gonadotropin-releasing hormone receptor (Homo sapiens) (P30968 whole entry, looked up): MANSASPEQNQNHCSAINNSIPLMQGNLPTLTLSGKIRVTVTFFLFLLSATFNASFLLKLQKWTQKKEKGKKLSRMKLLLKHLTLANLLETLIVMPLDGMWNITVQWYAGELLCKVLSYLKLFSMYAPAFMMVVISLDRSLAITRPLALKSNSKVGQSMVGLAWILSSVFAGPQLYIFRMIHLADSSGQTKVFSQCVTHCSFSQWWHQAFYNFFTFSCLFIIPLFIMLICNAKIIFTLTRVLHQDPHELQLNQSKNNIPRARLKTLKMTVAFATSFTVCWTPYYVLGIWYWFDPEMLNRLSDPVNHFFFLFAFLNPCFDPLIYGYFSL
Outline: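 Calcium-dye fluorescence, Ex/Em=480/540, recorded every 1 sec over 3 min after compound addition to GnRHR-HEK293 cells. Cells had been seeded 18 hours earlier and dye-loaded for 1 hour at 37 C. Fifteen concentrations, triplicates.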

[4] = target: KiSS-1 receptor (Homo sapiens) (UniProt Q969F8); assay: Human kisspeptin (KISS1R) small molecule agonists, calcium flux assay in KISS1R-HEK293 cells (AID 1920064; active = well fitted curve in the direction sought with a large enough effect in the repeat runs; an effect the other way counts as inactive or inconclusive)
Chain of KiSS-1 receptor (Homo sapiens) (Q969F8 whole entry, looked up): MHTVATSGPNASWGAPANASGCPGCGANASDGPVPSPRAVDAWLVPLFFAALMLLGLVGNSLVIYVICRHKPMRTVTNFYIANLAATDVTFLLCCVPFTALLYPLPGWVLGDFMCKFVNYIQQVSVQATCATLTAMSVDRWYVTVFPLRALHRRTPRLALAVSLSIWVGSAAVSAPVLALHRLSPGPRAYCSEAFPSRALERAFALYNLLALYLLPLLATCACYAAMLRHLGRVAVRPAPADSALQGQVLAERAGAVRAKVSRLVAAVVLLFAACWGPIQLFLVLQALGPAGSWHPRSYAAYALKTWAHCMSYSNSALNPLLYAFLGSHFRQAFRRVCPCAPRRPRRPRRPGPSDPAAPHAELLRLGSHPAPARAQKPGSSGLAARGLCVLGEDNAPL
Outline: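 Calcium flux read-out: kinetic fluorescence at Ex/Em=480/540, 1 s intervals over 3 min, after pin-tool compound addition to dye-loaded KISS1R-HEK293 cells. Fifteen concentrations, triplicates.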

[5] = G protein-coupled receptor (GPCR) small molecule agonists, calcium flux assay: HEK293 wild type cell line counter screen (AID 1920065)
Outline: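 Agonist mode; 18 h seeding at 37 C, 1 h dye load at 37 C; compounds pinned from DMSO, ATP as positive control; kinetic fluorescence 480/540 nm, 3 min, 1 s reads; 15 concentrations, triplicate.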

[6] = p53 small molecule agonists, cell-based qHTS assay with human liver microsomes (AID 1963577);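 also: p53 response element beta-lactamase reporter cells with liver microsomes plus NADPH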
Outline: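 HLM-supplemented p53RE-bla reporter assay: 16 h compound exposure at 37 C, microsomes and NADPH each 0.5 mg/mL final, read by fluorescence intensity.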

[7] = p53 small molecule agonists, cell-based qHTS assay with rat liver microsomes (AID 1963578)
Outline: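 Quantitative HTS of the Tox21 10K library: p53RE-bla cells, rat liver microsomes plus NADPH at 0.5 mg/mL final each, 16 h at 37 C, beta-lactamase fluorescence detection.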

[8] = p53 small molecule agonists, cell-based qHTS assay with rat liver microsomes: qHTS cell viability counter screen (AID 1963580); also: nearly all actives have a fitted effect of over 45% in size
Outline: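 Cytotoxicity counter screen: intracellular ATP measured by CellTiter-Glo luminescence in the same wells as the beta-lactamase reporter read, on HCT-116 p53RE-bla cells exposed 16 h at 37 C to compounds with rat liver microsomes and NADPH, each 0.5 mg/mL final.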

[9] = p53 small molecule agonists, cell-based qHTS assay: qHTS cell viability counter screen (AID 1963581); also: nearly all actives have a fitted effect of over 45% in size
Outline: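 Cytotoxicity read-out: ATP-based luminescence (CellTiter-Glo, 30 min RT) measured in the same wells as the p53 reporter assay, HCT-116 p53RE-bla cells, 16 h compound exposure at 37 C.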

[10] = p53 small molecule agonists, cell-based qHTS assay (AID 1963582; active = well fitted activation curve with a large enough effect in the signal ratio in the repeat runs, not every such curve was filed as active; the % refers to the signal ratio; also: potency is read from the fitted curve at half-maximal effect)
Outline: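 Fluorescence intensity read-out of a beta-lactamase reporter under a p53 response element. Cells were exposed to DMSO-dissolved compounds for 16 h at 37 C, then developed with FRET substrate for 2 h at RT.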

[11] = target: 5-hydroxytryptamine receptor 2A (Homo sapiens) (UniProt P28223); assay: 5-hydroxytryptamine receptor 2A (HTR2A) small molecule agonists, cell-based qHTS assay (AID 1963587); also: nearly all actives have a fitted effect of over 30% in size
Chain of 5-hydroxytryptamine receptor 2A (Homo sapiens) (P28223 whole entry, looked up): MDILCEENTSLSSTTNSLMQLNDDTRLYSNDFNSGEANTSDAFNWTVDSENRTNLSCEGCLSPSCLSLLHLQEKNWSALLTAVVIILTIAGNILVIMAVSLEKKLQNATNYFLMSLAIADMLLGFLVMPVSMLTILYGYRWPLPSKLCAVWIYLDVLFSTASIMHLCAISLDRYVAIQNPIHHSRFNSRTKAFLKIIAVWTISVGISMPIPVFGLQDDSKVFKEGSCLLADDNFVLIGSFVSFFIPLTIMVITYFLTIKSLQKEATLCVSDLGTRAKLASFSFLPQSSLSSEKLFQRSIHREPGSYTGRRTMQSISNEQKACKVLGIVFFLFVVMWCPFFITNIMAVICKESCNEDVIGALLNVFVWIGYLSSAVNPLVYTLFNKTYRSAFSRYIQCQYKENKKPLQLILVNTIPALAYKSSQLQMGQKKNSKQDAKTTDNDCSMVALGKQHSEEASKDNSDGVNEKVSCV
Outline: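 CHO cells stably expressing human HTR2A, plated 18 h, loaded with calcium dye 1 h at 37 C. Agonist mode: compounds added and intracellular calcium fluorescence recorded kinetically for 2 min at 1 sec intervals.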

[12] = target: Muscarinic acetylcholine receptor M1 (Homo sapiens) (UniProt P11229); assay: Cholinergic receptor muscarinic 1 (CHRM1) small molecule antagonists, cell-based qHTS assay (AID 1963588); also: nearly all actives have a fitted effect of over 40% in size
Chain of Muscarinic acetylcholine receptor M1 (Homo sapiens) (P11229 whole entry, looked up): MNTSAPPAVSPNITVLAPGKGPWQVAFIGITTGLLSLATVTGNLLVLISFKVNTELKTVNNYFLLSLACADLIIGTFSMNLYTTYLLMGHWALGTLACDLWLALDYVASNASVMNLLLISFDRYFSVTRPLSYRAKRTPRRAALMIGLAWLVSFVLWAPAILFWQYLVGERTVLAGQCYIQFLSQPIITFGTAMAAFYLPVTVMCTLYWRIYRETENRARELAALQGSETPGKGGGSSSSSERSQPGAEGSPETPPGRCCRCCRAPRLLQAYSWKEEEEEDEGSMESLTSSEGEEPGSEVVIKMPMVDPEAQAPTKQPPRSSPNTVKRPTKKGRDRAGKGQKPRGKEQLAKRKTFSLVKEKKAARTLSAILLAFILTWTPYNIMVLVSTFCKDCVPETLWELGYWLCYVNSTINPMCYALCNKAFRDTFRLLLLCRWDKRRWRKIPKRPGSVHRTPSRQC
Outline: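 Compounds were tested at 15 concentrations in three independent runs. Dye-loaded CHRM1-CHO cells were exposed 5 min at room temperature before stimulation by acetylcholine added at 50nM. Intracellular calcium was read kinetically on FDSS for 3 min.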

[13] = target: Muscarinic acetylcholine receptor M1 (Homo sapiens) (UniProt P11229); assay: Cholinergic receptor muscarinic 1 (CHRM1) small molecule agonists, cell-based qHTS assay (AID 1963589); also: nearly all actives have a fitted effect of over 35% in size
Outline: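 Calcium flux read-out: kinetic fluorescence at 1 sec intervals after pin-tool compound addition to dye-loaded CHRM1-CHO cells (human M1). Agonist mode; 15 concentrations tested in triplicate independent runs.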

[14] = cAMP Responsive Elements (CRE) small molecule agonists, cell-based qHTS assay (AID 1963590)
Outline: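 Beta-lactamase reporter readout: LiveBLAzer B/G FRET substrate, 2 h at room temperature, added after 3 h compound treatment of CRE-bla HEK 293T cells at 37 C/5% CO2.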

[15] = cAMP Responsive Elements (CRE) small molecule antagonists, cell-based qHTS assay (AID 1963591; active = well fitted inhibition curve with a large enough effect in the signal ratio in the repeat runs, not every such curve was filed as active; the % refers to the signal ratio)
Outline: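 HEK293T CRE-bla; 18 h preincubation; compound pin-transfer; NKH477 0.25 uM final, 3 h, 37 C; LiveBLAzer FRET substrate 2 h RT.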

[16] = target: Beta-2 adrenergic receptor (Homo sapiens) (UniProt P07550); assay: Adrenergic beta2 receptor (ADRB2) small molecule antagonists, cell-based qHTS assay (AID 1963592); also: nearly all actives have a fitted effect of over 50% in size; also: potency is read from the fitted curve at half-maximal effect
Chain of Beta-2 adrenergic receptor (Homo sapiens) (P07550 whole entry, looked up): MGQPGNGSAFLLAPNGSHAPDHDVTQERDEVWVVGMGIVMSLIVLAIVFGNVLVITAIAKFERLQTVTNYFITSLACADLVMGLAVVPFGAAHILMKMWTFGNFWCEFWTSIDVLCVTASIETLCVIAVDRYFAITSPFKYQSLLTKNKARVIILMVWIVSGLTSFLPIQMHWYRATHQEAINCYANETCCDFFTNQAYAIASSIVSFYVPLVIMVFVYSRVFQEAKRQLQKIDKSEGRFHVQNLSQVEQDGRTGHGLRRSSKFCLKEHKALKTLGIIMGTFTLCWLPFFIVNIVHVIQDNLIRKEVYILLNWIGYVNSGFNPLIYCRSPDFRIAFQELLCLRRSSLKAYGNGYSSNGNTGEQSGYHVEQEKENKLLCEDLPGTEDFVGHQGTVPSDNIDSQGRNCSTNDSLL
Outline: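 Assay format: CHO-ADRB2 cells, 18-20hr seeding at 37C/5% CO2, then compound plus 1nM isoproterenol agonist mix for 0.5hr RT. Homogeneous time-resolved fluorescence cAMP detection after 1hr, expressed as 665/615 nm ratio.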

[17] = target: D(2) dopamine receptor (Homo sapiens) (UniProt P14416); assay: Dopamine D2 receptor (DRD2) small molecule agonists, cell-based qHTS assay (AID 1963594); also: nearly all actives have a fitted effect of over 35% in size
Chain of D(2) dopamine receptor (Homo sapiens) (P14416 whole entry, looked up): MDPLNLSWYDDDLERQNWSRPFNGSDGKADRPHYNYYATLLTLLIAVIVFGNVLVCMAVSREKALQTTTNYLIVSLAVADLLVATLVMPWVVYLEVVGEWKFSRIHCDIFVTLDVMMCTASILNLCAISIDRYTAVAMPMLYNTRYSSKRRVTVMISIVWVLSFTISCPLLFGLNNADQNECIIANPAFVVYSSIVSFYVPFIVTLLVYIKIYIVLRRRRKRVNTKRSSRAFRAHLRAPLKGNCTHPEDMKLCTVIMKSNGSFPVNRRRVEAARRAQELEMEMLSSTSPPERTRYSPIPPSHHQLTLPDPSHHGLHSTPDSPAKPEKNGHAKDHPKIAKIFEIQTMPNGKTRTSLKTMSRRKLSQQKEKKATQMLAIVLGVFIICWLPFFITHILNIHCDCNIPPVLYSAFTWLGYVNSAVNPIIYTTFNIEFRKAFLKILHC
Outline: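 HEK293 cells stably expressing human DRD2, pre-treated with PDE inhibitor Ro20-1724 (0.1 mM final) and compound 10 min at room temperature, then stimulated with NKH477 (200nM […]) for 30 min. cAMP read by HTRF (665/620 nm).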

[18] = target: D(2) dopamine receptor (Homo sapiens) (UniProt P14416); assay: Dopamine D2 receptor (DRD2) small molecule antagonists, cell-based qHTS assay (AID 1963595; active = well fitted inhibition curve with a large enough effect in the signal ratio in the repeat runs, with a control signal flat; the % refers to the signal ratio)
Outline: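 HTRF cAMP read-out at 665 and 620 nm emission (340 nm excitation). Antagonist mode: compounds were tested against 12 nM quinpirole in DRD2-HEK293 cells, with 200 nM NKH477 raising cAMP and 0.1 mM Ro20-1724 blocking its breakdown.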

[19] = target: 5-hydroxytryptamine receptor 2A (Homo sapiens) (UniProt P28223); assay: 5-hydroxytryptamine receptor 2A (HTR2A) small molecule antagonists, cell-based qHTS assay (AID 1963586); also: nearly all actives have a fitted effect of over 45% in size
Outline: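 CHO cells stably expressing human HTR2A were plated for 18 h at 37 C, then loaded with calcium dye for 1 h. Compounds were preincubated 5 min at room temperature before DOI (4 nM solution) was added. Kinetic fluorescence was read for 3 min.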

[20] = target: Beta-2 adrenergic receptor (Homo sapiens) (UniProt P07550); assay: Adrenergic beta2 receptor (ADRB2) small molecule agonists, cell-based qHTS assay (AID 1963593);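 also: CHO cells stably overexpressing human ADRB2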
Outline: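 CHO cells stably over-expressing ADRB2 were plated overnight at 37C, then dosed with compounds plus a stimulation mix containing 100uM IBMX and 25uM Ro-20-1724 for 0.5hr at room temperature. cAMP was measured by HTRF competition, 1hr.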

| Structure (SMILES) | Potency [1] | Potency [2] | Potency [3] | outcome [4] | outcome [5] | Potency [6] | Potency [7] | Potency [8] | Potency [9] | Potency [10] | Potency [11] | Potency [12] | Potency [13] | Potency [14] | Potency [15] | Potency [16] | Potency [17] | Potency [18] | Potency [19] | Potency [20] |
| --- | --- | --- | --- | --- | --- | --- | --- | --- | --- | --- | --- | --- | --- | --- | --- | --- | --- | --- | --- | --- |
| Nc1cnn([C@@H]2O[C@H](CO)[C@@H](O)[C@H]2O)c(=O)n1 | inactive | inactive | inactive | inactive | inactive | inactive | inactive | inactive | inactive | 1450 nM (active) | inactive | inactive | inactive | inactive | inactive | inactive | inactive | – | – | – |
| CCS(=O)(=O)CCn1c([N+](=O)[O-])cnc1C | inactive | inactive | inactive | inactive | inactive | inactive | inactive | inactive | inactive | inactive | – | – | – | inactive | inactive | inactive | inactive | inactive | – | – |
| O=C(O)c1cc(Cl)cc(Cl)c1 | inactive | inactive | inactive | inactive | inactive | inactive | inactive | inactive | inactive | inactive | inactive | inactive | inactive | – | – | inactive | inactive | inactive | inactive | – |
| CC(C)(O)CCc1ccccc1 | inactive | inactive | inactive | inactive | inactive | inactive | inactive | inactive | inactive | inactive | inactive | – | inactive | inactive | inactive | inactive | inactive | – | inactive | inactive |
| Cc1cc2c(OCC(CNC(C)(C)C)OC(=O)c3ccccc3)cccc2[nH]1 (centres undefined) | inactive | inactive | inactive | inactive | inactive | inactive | inactive | inactive | inactive | inactive | – | – | – | inactive | inactive | 168 nM (active) | inactive | inactive | – | – |
| COc1cc(NS(=O)(=O)c2ccc(N)cc2)nc(OC)n1 | inactive | inactive | inactive | inactive | inactive | inactive | inactive | inactive | inactive | inactive | – | – | – | inactive | inactive | inactive | inactive | inactive | – | – |
| Nc1ncnc(Nc2ccccc2)n1 | inactive | inactive | inactive | inactive | inactive | inactive | inactive | inactive | inactive | – | inactive | inactive | inactive | inactive | inactive | inactive | inactive | inactive | inactive | inactive |
| CC(C)C[P+](C)(CC(C)C)CC(C)C | inactive | inactive | inactive | inactive | inactive | inactive | inactive | inactive | inactive | inactive | inactive | inactive | – | inactive | inactive | inactive | inactive | inactive | inactive | – |
